The record followed here is PubChem BioAssay AID2435 (The Scripps Research Institute Molecular Screening Center, 2010).

SMILES strings stand for the structures. The campaign covered roughly 320,000 compounds. About 1,000 (0.31%) were called active. The sample as a whole holds a higher share of actives than the screen did. A number with no mark means an inactive call.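 How the source made its calls: active means activation above the mean of all tested compounds plus 3 SD, cutoff set per screening run (cut at about 20% in these data); inactive means the rest.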

In the assay the target is Oxytocin receptor (Homo sapiens) (UniProt P30559). Put plainly: oxytocin receptor activation by calcium flux – fluorescence, CHO-OTR cells, Fluo-8 calcium, primary screen (AID 2435).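 Further: peak over basal fluorescence ratio from a 100 s FLIPR kinetic read.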 Conditions: Fluo-8 calcium fluorescence, at 3 µM, stronger effect = higher value, normalized: DMSO 0%, oxytocin 100%.
Oxytocin receptor (Homo sapiens), sequence (P30559 whole entry, looked up): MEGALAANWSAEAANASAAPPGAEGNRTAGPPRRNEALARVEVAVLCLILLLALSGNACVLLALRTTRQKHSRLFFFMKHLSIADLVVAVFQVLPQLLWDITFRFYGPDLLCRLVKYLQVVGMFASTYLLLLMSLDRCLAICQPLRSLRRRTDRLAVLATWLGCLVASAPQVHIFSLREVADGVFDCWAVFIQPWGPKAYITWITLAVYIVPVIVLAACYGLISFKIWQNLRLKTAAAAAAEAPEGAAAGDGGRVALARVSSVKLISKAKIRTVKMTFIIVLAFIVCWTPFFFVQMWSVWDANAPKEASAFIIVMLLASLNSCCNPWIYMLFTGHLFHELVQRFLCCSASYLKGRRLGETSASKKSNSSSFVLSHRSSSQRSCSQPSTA
Regarding `C=C(C)CSc1nnc(-c2ccc(C)cc2)n1N`, the activation is -2.48%.
For `Cc1cc(S(=O)(=O)N2CCOCC2)ccc1OCC(=O)Nc1cccc(C(F)(F)F)c1`, the activation is 0.91%.
Then `NS(=O)(=O)c1ccc(CNC(=O)c2cccc(S(=O)(=O)N3CCc4ccccc43)c2)cc1`, with -0.73%.
In the case of `Cc1ccc(NC(=S)NC(=O)c2ccc(-c3ccccc3)cc2)cc1`, the activation is 1.22%.
The result for `COc1ccc(CCC(=O)c2ccc(OC)cc2)cc1` reads -2.31%; that for `CCN(CC)c1ccc2oc(=O)c(C)nc2c1`, 38% (active); that for `CCCc1ccc(OCC(=O)NNC(=S)NC(=O)c2ccco2)cc1`, 31.6% (active).
The result for `O=C(CNC(=O)c1ccccc1)Oc1ccc([N+](=O)[O-])cc1` reads 2.42%; that for `CN(C)S(=O)(=O)c1ccc(NC(=O)N2CCOCC2)cc1`, -0.79%.
Then `COc1ccc(Cn2c(O)c(/C=C3/C=CC=N3)c(=O)[nH]c2=O)cc1`, with -0.07%.
For the compound `COc1ccc(N2CCC(N3CCN(C)C(CCO)C3)CC2)cc1` (configuration not stated), the activation is -0.23%.
The result for `Cc1c(CCOC(=O)CC23CC4CC(CC(C)(C4)C2)C3)sc[n+]1Cc1ccc([N+](=O)[O-])cc1` reads -1.22%; that for `COc1cc(C(CCN2CCN(c3ccccc3)CC2)c2c(OC)cc(OC)c3ccc(=O)oc23)cc(OC)c1OC` (configuration not stated), 22.2% (active); that for `NC(=O)c1ccsc1NC(=O)COC(=O)COc1ccc(C=O)cc1`, 16.4%.
Then `Cc1cccc(OCC(=O)NC(=S)Nc2ccccc2N2CCOCC2)c1`, with -0.15%; and `COc1ccc(S(=O)(=O)NCCc2c[nH]c3ccccc23)cc1OC`, with 4.77%.
Then `CCOC(=O)N/N=C1\CC(C)S(=O)(=O)c2ccc(Cl)cc21` (configuration not stated), with -2.06%; and `Cc1ccc(OCC(=O)NNC(=S)NCc2ccccc2)cc1`, with -1.15%.
Turning to `COc1ccc(C(=O)NC(=S)NNC(=O)c2c(-c3ccccc3)noc2C)cc1`, the activation was 46.7% (active).
As for `O=C(OCCN=C1NS(=O)(=O)c2ccccc21)c1cccc([N+](=O)[O-])c1`, the activation is 1.88%.
Regarding `COC(=O)Cc1cc(=O)oc2c(C)c(O)ccc12`, the activation is 3.75%.
On to `CCc1ccc2c(c1)C1(NN=C(c3ccccc3)S1)C(=O)N2` (configuration not stated), for which the activation is -1.26%.
The result for `Cc1ccccc1CCNC(=O)C1CCC(=O)N(Cc2ccc(Cl)cc2)C1` (configuration not stated) reads -1.42%; that for `Cc1onc(-c2ccccc2)c1C(=O)NNC(=S)NC(=O)c1ccc(F)cc1`, 32.9% (active); that for `O=C(c1ccco1)N1CCN(C(=O)C2CC(c3ccc(F)cc3)=NO2)CC1` (configuration not stated), 38.1% (active).
Then `O=C(Cc1c(F)cccc1Cl)Nc1ncc([N+](=O)[O-])s1`, with 8.99%; and `O=C(C1CCCO1)N(Cc1ccccc1)c1ccccc1` (configuration not stated), with -1.09%.
As for `CC(=O)Oc1ccccc1C(=O)Nc1ncc([N+](=O)[O-])s1`, the activation is 20% (active).
The result for `Cc1ccc2c(c1)N(CC(=O)N1CCC(C)CC1)C(=O)c1cccnc1O2` reads 1.7%; that for `Cc1nc(C(=O)Nc2ccc(Cl)cc2)sc1C1(C)CC(c2ccccc2)=NO1` (configuration not stated), 0.47%; that for `C/C(=N\NS(=O)(=O)c1ccc(Cl)cc1)c1ccc(NC(=O)c2ccco2)cc1`, 24.5% (active).
`CC(C)C(=O)Nc1cccc(NC(=S)NC(=O)C(c2ccccc2)c2ccccc2)c1`: the activation was 4.03%.
Then `O=c1[nH][nH]c(C(F)(F)F)c1C=NCc1ccccc1Cl`, with 1.38%; and `C=CCSc1nc(N)cc(=O)[nH]1`, with 0.06%; and `CCOC(=O)N1CCN(C(=O)C2CC(c3ccc(F)cc3)=NO2)CC1` (configuration not stated), with 0.22%.
Then `COCCCNC(=S)NC(=O)c1ccccc1`, with 0.86%.
As to `CCN1/C(=C\c2ccc3ccccc3[n+]2CC)Sc2cc(C)ccc21`, the activation is 23.2% (active).
Then `CN(C)CCCN(C(=O)c1ccc(S(=O)(=O)N2CCCCCC2)cc1)c1nc2cc3c(cc2s1)OCCO3`, with 3.02%.
For `Cc1ccccc1NC(=O)NCC1CCN(Cc2cccc(Cl)c2)CC1`, the activation is 1.57%.
Then `O=C1/C(=C\c2ccsc2)NC(=S)N1c1ccccc1`, with 0.14%; and `O=C(CSc1nc2ncccc2[nH]1)Nc1ccc2c(c1)OCCO2`, with -2.32%.
`COc1cc(OC)cc(C(=O)NCC(=O)OCC(=O)NC(C)CCc2ccccc2)c1` (configuration not stated): the activation is -0.13%.
Then `Cc1nn(C)cc1C(=O)c1ccccc1`, with -1.25%; and `C[C@@H]1O[C@@H](OC[C@H]2O[C@@H](Oc3c(-c4ccc(O)cc4)oc4cc(O)cc(O)c4c3=O)[C@H](O)[C@@H](O)[C@@H]2O)[C@H](O)[C@H](O)[C@H]1O`, with -0.01%.
Then `COc1ccc(CN2C(=O)CC(Cc3ccc(C)cc3)C2=O)cc1OC` (configuration not stated), with -1.49%.
Then `O=C(Nc1ccc2ccccc2c1)/C(=C/c1cccc(Br)c1)NC(=O)c1ccco1`, with 0.36%; and `CCOc1ccc(Cn2nnc(C(=O)NCc3ccccc3)c2N)cc1`, with 32% (active).
`Cc1ccc(CNC(=O)c2c(-c3ccccc3)noc2C)cc1`: the activation was -1.84%.
As to `COc1ccc(OCCCn2cccc2/C=C2/C(=N)N3OC(C)=CC3=NC2=O)cc1`, the activation was 1.35%.
The result for `COC(=O)C1(S(=O)(=O)C2(C(=O)OC)CCCC2)CCCC1` reads -0.45%; that for `CCOc1ccc(N(C(=O)c2snc(C(N)=O)c2N)C(C(=O)NCC2CCCO2)c2c[nH]c3ccccc23)cc1` (configuration not stated), 1.87%; that for `COc1ccc(C(=O)NC(=S)NC2CCCCC2)cc1`, -1.13%.
In the case of `NC(=O)C1CCN(C(=O)c2cn(-c3ccccc3)nc2-c2cccnc2)CC1`, the activation was 1.05%.
With `O=C(CCCN=C1NS(=O)(=O)c2ccccc21)OCC(=O)c1ccc(F)c(F)c1`, the activation was 30.8% (active).
Then `COC(=O)Cc1ccc(NC(=S)NCc2ccc(Cl)cc2)cc1`, with 7.5%.
Regarding `COCC(C)NC(=O)CSc1nc2nn(-c3ccccc3)c(=O)c-2c2n1CCCCC2` (configuration not stated), the activation was -0.74%.
The result for `Cc1ccc(-c2cc(C(=O)NN)n[nH]2)o1` reads -1.85%.
